PubChem BioAssay
Activity calls are given as the source filed them. Unless noted, the rule behind the calls is not given here.

Experiments:
[1] = compounds binding Alexa647 anti-His antibody – biochemical, small-molecule microarray, 635 nm fluorescence, artefact control for SMM control protein annotation, primary screen (AID 1128); settings: higher = more signal;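 note: score merges feature fluorescence with signal-to-noise for each printed compound spot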
[2] = test system: Human papillomavirus type 1a E7 protein (residues 1-88); experiment: HPV1a E7 small-molecule binders, primary screen, biochemical, small-molecule microarray, residues 1-88, 635 nm (AID 1129); settings: small-molecule microarray binding, fluorescence 635 nm; higher = more signal
[3] = molecular target: Focal adhesion kinase 1 (Homo sapiens) (UniProt Q05397); experiment: PTK2 protein binding on printed compound slides – biochemical, small-molecule microarray, 635/667 nm fluorescence, BSA, DTT, primary screen (AID 1130); settings: 635 nm fluorescence, higher = more signal;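 note: composite of spot emission at 667 nm and signal to noise over triplicate slides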
[4] = test system: Fibrinogen (Alexa647-labelled); experiment: Alexa647-fibrinogen binding to printed small molecules – biochemical, small-molecule microarray, 635/667 nm fluorescence, artefact control for SMM control-protein annotation, profiling panel (AID 1131); settings: fibrinogen-A647 binding fluorescence, higher = more signal;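 note: z-score merges 667 nm fluorescence with per-spot signal-to-noise over triplicate slides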
[5] = molecular target: Follistatin (Homo sapiens) (UniProt P19883); experiment: FST protein binding to printed compounds – biochemical, small-molecule microarray, 635/667 nm fluorescence, primary screen (AID 1132); settings: 635 nm fluorescence, higher = more signal
[6] = molecular target: Fibroblast growth factor 2 (Homo sapiens) (UniProt P09038); experiment: basic fibroblast growth factor binding to printed compounds – biochemical, small-molecule microarray, 635/667 nm fluorescence, primary screen (AID 1133); settings: FGF2, fluorescence 635/667, higher = more signal
[7] = JC-1 mitochondrial potential readout, lung cancer cells – cell-based, A549, JC-1 fluorescence, basal, 24 h, 100 nL, profiling panel (AID 1138); settings: higher = more signal;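 note: A549 lung adenocarcinoma cells under basal conditions with no added stimulus; test concentration not given here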
Lefty1 = Lefty1 protein binding to printed compounds – biochemical, small-molecule microarray, 635/667 nm fluorescence, primary screen (AID 1139); settings: fluorescence 635/667, higher = more signal
[8] = test system: wheat germ agglutinin (Triticum aestivum), Alexa647-labelled; experiment: Alexa647-WGA lectin binding to printed small molecules – biochemical, small-molecule microarray, 635/667 nm fluorescence, artefact control for SMM control-protein annotation, profiling panel (AID 1140); settings: WGA-A647 binding, 635 nm fluorescence, higher = more signal;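 note: score merges 667 nm feature emission with signal to noise over triplicate slides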
[9] = molecular target: Luciferin 4-monooxygenase (Photinus pyralis) (UniProt P08659); experiment: inhibition of purified Photinus pyralis luciferase – biochemical, luminescence, purified enzyme, 2006 set, primary screen (AID 1141); settings: purified firefly luciferase, SteadyGlo luminescence, 30 min; higher = more signal, called active from +8 up or from −8 down;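 note: cell-free assay with purified firefly luciferase at 100 ng per well in PBS; test concentration not given here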
[10] = test system: Wnt5a (protein binding on small-molecule microarray); experiment: small molecules binding Wnt5a protein – biophysical, small-molecule microarray, 635/667 nm fluorescence, primary screen (AID 1142); settings: 635 nm fluorescence, higher = more signal;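 note: fluorescence read at 667 nm with signal to noise per printed feature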
[11] = ATP-based viability of Huh7 replicon cells – cell-based, CellTiter-Glo luminescence, basal, 48 h, cytotoxicity control for HCV replication inhibitor project, primary screen (AID 1143); settings: higher = more signal, called active from +8 up or from −8 down;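 note: Huh7 hepatoma cells carrying a hepatitis C replication reporter with no stimulus; test concentration not given here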
[12] = Pseudomonas biofilm growth suppression – PAO1 strain, BacTiter-Glo luminescence, LB-PBS, primary screen (AID 1144); settings: P. aeruginosa PAO1 biofilm, 12 h, higher = more signal
[13] = basal CRE-LacZ reporter activity in PC12 – cell-based, unstimulated, primary screen (AID 1145); settings: no forskolin, luminescence, 4.5 h, higher = more signal, called active from +8 up or from −8 down
[14] = forskolin-driven CRE-LacZ activity in PC12 – cell-based, CRE-LacZ reporter, forskolin-stimulated, primary screen (AID 1146); settings: luminescence, 4.5 h, higher = more signal, called active from +8 up or from −8 down;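 note: PC12 cells with 6xCRE LacZ reporter stimulated by forskolin 10 µM; beta-galactosidase reporter signal reflecting CREB driven transcription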
[15] = molecular target: Streptavidin (Streptomyces avidinii) (UniProt P22629); experiment: compounds binding control protein streptavidin – biophysical, small-molecule microarray, 635/667 nm fluorescence, artefact control for SMM compound annotation, primary screen (AID 1147); settings: higher = more signal;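 note: signal reflects streptavidin binding to arrayed compounds as a control protein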
[16] = probe aInhba binding on compound microarray – biochemical, small-molecule microarray, 635/667 nm fluorescence, primary screen (AID 1148); settings: higher = more signal;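 note: score merges 667nm spot fluorescence with signal-to-noise for antibody binding to printed compounds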
Torsin-1A (Homo sapiens) [17] = molecular target: Torsin-1A (Homo sapiens) (UniProt O14656); experiment: TOR1A wild-type binding on microarray – cell lysate, small-molecule microarray, lysate, 635/667 nm, primary screen (AID 1149); settings: COS7 hTOR1A-WT lysate, 635 nm fluorescence, higher = more signal
Torsin-1A (Homo sapiens) [18] = molecular target: Torsin-1A (Homo sapiens) (UniProt O14656); experiment: torsin A mutant lysate binding on microarrays – cell lysate, small-molecule microarray, COS7 lysate, 635/667 nm fluorescence, primary screen (AID 1150); settings: COS7 hTOR1A mutant lysate, 635 nm fluorescence, higher = more signal;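 note: score pools 667 nm emission and signal to noise measuring lysate protein binding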
[19] = test system: Sonic hedgehog protein (Shh); experiment: Sonic hedgehog microarray binding compounds – biochemical, small-molecule microarray, 635/667 nm fluorescence, primary screen (AID 1151); settings: 635 nm fluorescence, higher = more signal;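 note: Shh protein binding to compounds spotted on small-molecule microarray slides; score combines spot fluorescence intensity with signal-to-noise across triplicate slides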

Chain of Follistatin (Homo sapiens) (P19883 whole entry, looked up): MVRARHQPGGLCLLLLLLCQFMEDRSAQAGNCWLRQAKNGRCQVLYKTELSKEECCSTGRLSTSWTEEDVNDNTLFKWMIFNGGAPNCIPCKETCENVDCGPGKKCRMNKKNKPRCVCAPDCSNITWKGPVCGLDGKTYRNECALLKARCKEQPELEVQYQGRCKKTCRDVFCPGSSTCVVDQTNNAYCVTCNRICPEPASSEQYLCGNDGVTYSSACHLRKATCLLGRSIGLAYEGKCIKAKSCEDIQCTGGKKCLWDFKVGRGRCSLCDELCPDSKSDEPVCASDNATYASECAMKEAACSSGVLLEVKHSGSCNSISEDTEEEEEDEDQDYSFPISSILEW
Chain of Torsin-1A (Homo sapiens) (O14656 whole entry, looked up): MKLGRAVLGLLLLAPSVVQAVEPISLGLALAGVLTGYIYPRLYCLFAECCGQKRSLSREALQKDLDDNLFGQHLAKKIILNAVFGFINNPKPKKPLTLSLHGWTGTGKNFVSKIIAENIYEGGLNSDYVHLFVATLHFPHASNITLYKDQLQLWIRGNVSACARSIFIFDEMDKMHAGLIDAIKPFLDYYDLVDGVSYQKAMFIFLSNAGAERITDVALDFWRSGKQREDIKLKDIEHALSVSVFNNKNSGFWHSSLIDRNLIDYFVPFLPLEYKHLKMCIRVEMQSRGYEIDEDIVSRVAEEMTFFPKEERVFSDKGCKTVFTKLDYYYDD
Chain of Streptavidin (Streptomyces avidinii) (P22629 whole entry, looked up): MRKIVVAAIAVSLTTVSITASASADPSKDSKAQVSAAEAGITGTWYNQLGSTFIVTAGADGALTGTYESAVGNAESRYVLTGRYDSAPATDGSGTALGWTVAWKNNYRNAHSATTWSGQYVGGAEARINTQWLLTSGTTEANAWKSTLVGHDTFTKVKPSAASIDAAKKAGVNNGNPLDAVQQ
Chain of Focal adhesion kinase 1 (Homo sapiens) (Q05397 whole entry, looked up): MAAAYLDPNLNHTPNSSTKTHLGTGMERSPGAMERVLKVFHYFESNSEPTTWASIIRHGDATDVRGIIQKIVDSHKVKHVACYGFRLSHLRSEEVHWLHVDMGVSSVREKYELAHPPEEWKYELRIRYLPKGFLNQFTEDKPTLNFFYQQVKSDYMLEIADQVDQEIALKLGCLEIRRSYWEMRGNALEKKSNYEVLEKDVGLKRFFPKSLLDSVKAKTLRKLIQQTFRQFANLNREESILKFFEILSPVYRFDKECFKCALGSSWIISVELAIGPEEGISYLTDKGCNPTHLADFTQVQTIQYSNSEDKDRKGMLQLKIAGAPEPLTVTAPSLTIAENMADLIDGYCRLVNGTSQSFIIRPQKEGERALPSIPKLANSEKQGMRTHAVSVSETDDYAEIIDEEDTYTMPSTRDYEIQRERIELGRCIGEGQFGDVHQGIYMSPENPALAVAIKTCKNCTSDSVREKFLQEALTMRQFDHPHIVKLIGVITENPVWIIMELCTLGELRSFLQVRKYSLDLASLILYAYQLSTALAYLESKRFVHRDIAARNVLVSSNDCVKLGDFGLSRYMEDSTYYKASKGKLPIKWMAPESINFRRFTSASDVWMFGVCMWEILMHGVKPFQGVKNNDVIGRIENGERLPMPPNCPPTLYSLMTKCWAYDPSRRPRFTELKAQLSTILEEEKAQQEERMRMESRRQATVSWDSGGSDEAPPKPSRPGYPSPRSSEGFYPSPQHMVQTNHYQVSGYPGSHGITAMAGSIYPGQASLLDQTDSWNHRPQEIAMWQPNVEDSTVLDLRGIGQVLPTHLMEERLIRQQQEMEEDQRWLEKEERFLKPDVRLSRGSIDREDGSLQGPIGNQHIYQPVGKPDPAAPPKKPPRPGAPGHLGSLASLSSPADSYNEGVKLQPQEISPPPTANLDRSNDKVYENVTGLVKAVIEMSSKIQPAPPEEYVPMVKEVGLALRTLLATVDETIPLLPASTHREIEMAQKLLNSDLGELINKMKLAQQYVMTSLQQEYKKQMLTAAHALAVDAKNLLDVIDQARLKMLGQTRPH
Chain of Luciferin 4-monooxygenase (Photinus pyralis) (P08659 whole entry, looked up): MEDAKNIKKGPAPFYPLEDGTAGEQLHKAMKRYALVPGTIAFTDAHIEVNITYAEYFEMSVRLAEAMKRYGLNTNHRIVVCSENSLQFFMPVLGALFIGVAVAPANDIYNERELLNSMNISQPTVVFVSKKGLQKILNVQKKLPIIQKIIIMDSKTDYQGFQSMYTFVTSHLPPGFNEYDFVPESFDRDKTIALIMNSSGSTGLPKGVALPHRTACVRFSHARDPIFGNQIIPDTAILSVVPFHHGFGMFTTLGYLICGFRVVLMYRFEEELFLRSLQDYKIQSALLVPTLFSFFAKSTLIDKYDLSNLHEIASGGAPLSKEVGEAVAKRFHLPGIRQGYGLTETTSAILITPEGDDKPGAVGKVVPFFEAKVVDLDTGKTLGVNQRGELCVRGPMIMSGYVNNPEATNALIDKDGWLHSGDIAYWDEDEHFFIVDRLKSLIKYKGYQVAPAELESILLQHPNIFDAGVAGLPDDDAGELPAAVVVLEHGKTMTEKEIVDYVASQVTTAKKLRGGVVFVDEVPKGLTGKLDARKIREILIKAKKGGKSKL
Chain of Fibroblast growth factor 2 (Homo sapiens) (P09038 whole entry, looked up): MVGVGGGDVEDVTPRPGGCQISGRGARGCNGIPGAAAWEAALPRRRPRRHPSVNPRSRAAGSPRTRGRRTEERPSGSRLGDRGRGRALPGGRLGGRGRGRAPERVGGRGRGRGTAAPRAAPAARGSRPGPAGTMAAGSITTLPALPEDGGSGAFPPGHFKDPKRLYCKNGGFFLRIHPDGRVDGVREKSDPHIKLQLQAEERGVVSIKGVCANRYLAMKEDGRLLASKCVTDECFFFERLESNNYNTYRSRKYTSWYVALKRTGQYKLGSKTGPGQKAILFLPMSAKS

Structure (SMILES)	composite z-score [1]	composite z-score [2]	composite z-score [3]	composite z-score [4]	composite z-score [5]	composite z-score [6]	z-score [7]	composite z-score (Lefty1)	composite z-score [8]	z-score [9]	composite z-score [10]	z-score [11]	z-score [12]	z-score [13]	z-score [14]	composite z-score [15]	composite z-score [16]	composite z-score (Torsin-1A (Homo sapiens) [17])	composite z-score (Torsin-1A (Homo sapiens) [18])	composite z-score [19]
COc1c(C)cc(-c2cc3c(c(-c4ccc(Oc5ccccc5)cc4)n2)[Si](C(C)C)(C(C)C)OC3)cc1C	-0.271	-0.582	-0.0939	-0.551	-0.228	0.515	0.577	0.38	-0.0472	0.279 (inactive)	0.285	-0.0304 (inactive)	0.0144 (inactive)	0.148 (inactive)	0.151 (inactive)	-0.246	0.127	-0.238	0.164	0.205
O=C1OCCC=C[C@H]2OC34C=CCN(Cc5ccccc5)C(=O)[C@H]3N(CCCCCO)C(=O)[C@@H]4C12 (stereo not given in full)	0.206	0.702	1.95	-1.44	-0.618	-1.16	0.758	0.475	0.809	0.0657 (inactive)	-0.733	0.409 (inactive)	-1.86 (inactive)	-0.216 (inactive)	-0.732 (inactive)	-0.636	-0.128	2.82	2.07	-0.211
COC(=O)[C@@]1(Cc2ccc(OC)cc2)[C@H]2c3cc(C(=O)N4CCCC4)n(CCc4c[nH]c5cc(F)ccc45)c3C[C@H]2CN1C(=O)c1ccccc1	1.46	1.25	0.861	0.994	1.23	0.303	0.509	0.0312	1.18	0.378 (inactive)	0.313	-1.26 (inactive)	-0.0146 (inactive)	0.773 (inactive)	0.199 (inactive)	2.19	0.636	0.188	1.25	0.133
COc1ccc(CCN2C(=O)[C@@]3(Cc4ccccc42)c2ccccc2C(=O)N(Cc2ccccc2Cl)[C@H]3c2ccc(CO)cc2)cc1	-1.74	-1.3	-0.657	-0.953	-1.1	-0.157	-0.599	-1.17	-0.0043	-0.822 (inactive)	-0.0887	-1.7 (inactive)	-0.456 (inactive)	0.558 (inactive)	0.131 (inactive)	-0.343	-0.0403	-0.921	-0.77	-0.801
Cc1ccc(S[C@]2(C(=O)NCC(C)C)CC(=O)N(Cc3ccccc3)[C@@H]2c2ccc(CO)cc2I)cc1	1.38	0.904	0.139	0.312	1.27	0.564	1.03	0.536	0.503	-0.56 (inactive)	0.185	-2.48 (inactive)	0.229 (inactive)	0.856 (inactive)	1.27 (inactive)	0.176	0.0422	0.298	0.835	2.21
[N-]=[N+]=NCc1ccccc1[C@@H]1OC(c2ccc(OCCCO)cc2)=N[C@]1(Cc1ccccc1N=[N+]=[N-])C(=O)NCc1ccccc1	0.512	1.17	0.562	0.198	1.28	0.578	0.249	0.621	0.421	-5.2 (inactive)	0.378	-3 (inactive)	-0.433 (inactive)	-0.193 (inactive)	-1.02 (inactive)	0.942	-0.0006	0.819	0.191	1.51
C=C(COC)C(=O)CC[C@@H](OC(=O)c1cccnc1)c1ccc(CO)o1	-0.131	0.0982	-0.111	0.39	1.18	1.46	0.217	0.911	-0.0265	-2.05 (inactive)	0.345	-0.336 (inactive)	-0.0359 (inactive)	0.611 (inactive)	0.114 (inactive)	-0.022	-0.0675	0.247	-0.332	1.6
CC(C)(C)OC(=O)CC[C@@]1(C(=O)O)N=C(c2ccc(OCCCO)cc2)O[C@@H]1c1ccccc1N=[N+]=[N-]	1.5	0.826	2.08	0.482	0.589	-0.349	-1.49	-0.666	1.28	-12.1 (active)	0.52	0.0429 (inactive)	0.561 (inactive)	-0.183 (inactive)	-0.406 (inactive)	1.01	0.179	1.21	1.22	-0.905
C=C(C(=O)CC[C@H](OC(C)=O)c1ccc(OCCO)cc1)C(C)C	0.772	-0.02	-0.381	0.711	1.4	0.911	-0.217	1.45	0.0674	-0.503 (inactive)	0.35	-8.04 (active)	-0.28 (inactive)	1.63 (inactive)	0.655 (inactive)	0.934	-0.125	0.612	0.909	2.13
CC(C)C[C@@H]1NC(=O)[C@@H]2C[C@H](C(=O)NCCCCCC[N+](C)(C)C)[C@H](c3ccc(O)cc3)N2C1=O	1.59	0.922	0.11	0.427	1.18	0.998	-0.158	1.08	0.56	0.0519 (inactive)	0.0505	0.0436 (inactive)	-0.555 (inactive)	-0.532 (inactive)	0.0161 (inactive)	0.313	-0.0448	1.08	0.767	2.03
CC(C)c1ccc(NN2C(C(O)c3cccc(O)c3)C=CC3C(=O)N(c4ccccc4)C(=O)C32)cc1 (stereo not given)	1.16	1.25	0.781	0.992	1.35	-0.179	0.116	0.61	0.754	-0.824 (inactive)	0.125	-0.392 (inactive)	-0.406 (inactive)	1.39 (inactive)	1.67 (inactive)	1.52	0.0236	0.77	1.3	0.671
O=C(CS)NCCCCCCNC(=O)[C@H]1C[C@H]2C(=O)NCC(=O)N2[C@H]1c1ccc(O)cc1	0.0346	-0.591	0.147	-0.634	1.11	0.697	0.139	-0.0467	-0.223	-0.199 (inactive)	-0.319	0.0181 (inactive)	-0.333 (inactive)	0.692 (inactive)	0.551 (inactive)	-0.406	-0.188	-0.21	-0.14	0.518
COCCOC(=O)N1C(=O)[C@@]2(c3cc(C#CCCO)ccc31)[C@H](c1ccc(O)cc1)N1[C@H](c3ccccc3)[C@H](c3ccccc3)OC(=O)[C@H]1[C@@H]2C(N)=O	3.05	0.215	0.0329	0.19	0.931	0.347	-0.444	0.296	0.0204	0.028 (inactive)	0.453	-0.209 (inactive)	0.393 (inactive)	0.48 (inactive)	0.73 (inactive)	-0.656	0.0388	0.553	0.883	0.493
CC(C)Cc1ccc(CN2CC[C@@H](NS(=O)(=O)c3ccccc3)C2)cc1	0.441	-0.593	-0.0553	-1.02	0.797	-0.0321	-0.641	0.477	-0.654	0.826 (inactive)	-0.353	-5.08 (inactive)	-0.721 (inactive)	0.224 (inactive)	-0.138 (inactive)	-0.369	-0.188	-0.957	-0.274	1.45
CCOC(=O)C[C@H]1[C@H](OC(=O)Cc2ccc3c(c2)OCO3)[C@@H](NC(=O)C2CCCCC2)c2cc(OCCCO)ccc2N1C(=O)Cc1ccc(OC)cc1	0.135	0.807	0.673	0.66	0.139	0.221	2.5	0.333	0.0679	-1.27 (inactive)	0.142	-1.15 (inactive)	-0.0589 (inactive)	6.93 (inactive)	-0.943 (inactive)	0.219	0.0301	0.146	0.511	0.541
C=C[C@H](COC(C)=O)N(Cc1ccc(OC(C)=O)c(OC)c1)S(=O)(=O)c1ccc(Br)cc1	1.29	1.12	-0.174	0.59	1.37	1.75	1.15	1.02	0.492	0.271 (inactive)	0.714	-2.08 (inactive)	-0.569 (inactive)	0.195 (inactive)	-1.9 (inactive)	1.12	0.0219	1.85	2.14	1.75
COC(=O)C[C@@H]1C[C@H](C)[C@]2(O1)C(=O)N(Cc1ccccc1)c1ccc(NC(C)=O)cc12	0.716	0.453	-0.183	0.458	0.431	0.471	-1.05	0.488	-0.259	0.0257 (inactive)	0.739	-0.578 (inactive)	0.347 (inactive)	3.56 (inactive)	-0.47 (inactive)	-0.101	-0.128	0.0771	0.362	0.034
C=CC(COC(C)=O)NS(=O)(=O)c1ccc(Br)cc1 (stereo not given)	0.192	0.971	-0.271	0.596	0.902	0.608	0.499	0.673	0.0285	-0.481 (inactive)	0.136	0.0481 (inactive)	0.465 (inactive)	2.39 (inactive)	1.33 (inactive)	0.923	-0.105	0.211	0.385	0.948
O=C1OCCC=C[C@H]2OC34C=CCN(Cc5ccccc5)C(=O)[C@H]3N(CCCCCCO)C(=O)[C@@H]4C12 (stereo not given in full)	0.0899	-0.374	-0.574	-0.873	-0.0109	-1.02	0.544	0.798	-0.828	0.467 (inactive)	-0.751	0.404 (inactive)	-0.616 (inactive)	-0.761 (inactive)	-0.395 (inactive)	-0.887	-0.441	-1.92	-1.4	0.628
